From PubChem BioAssay (NCATS) come the findings set out here.

Results filed as inconclusive are left out. Where a call stands in place of a potency, no number is given. Values without a mark were called inactive. The source made the active and inactive calls. Calls come from the whole dose curve; as a rule, active = well fitted curve in the direction sought with a large enough effect; inconclusive = small, poorly fitted or top-dose-only effect, or another doubt; inactive = no such curve, though single readings can be large; an effect the other way counts as inactive or inconclusive.

Sequence of Protein phosphatase 1D (Homo sapiens) (O15297 whole entry, looked up): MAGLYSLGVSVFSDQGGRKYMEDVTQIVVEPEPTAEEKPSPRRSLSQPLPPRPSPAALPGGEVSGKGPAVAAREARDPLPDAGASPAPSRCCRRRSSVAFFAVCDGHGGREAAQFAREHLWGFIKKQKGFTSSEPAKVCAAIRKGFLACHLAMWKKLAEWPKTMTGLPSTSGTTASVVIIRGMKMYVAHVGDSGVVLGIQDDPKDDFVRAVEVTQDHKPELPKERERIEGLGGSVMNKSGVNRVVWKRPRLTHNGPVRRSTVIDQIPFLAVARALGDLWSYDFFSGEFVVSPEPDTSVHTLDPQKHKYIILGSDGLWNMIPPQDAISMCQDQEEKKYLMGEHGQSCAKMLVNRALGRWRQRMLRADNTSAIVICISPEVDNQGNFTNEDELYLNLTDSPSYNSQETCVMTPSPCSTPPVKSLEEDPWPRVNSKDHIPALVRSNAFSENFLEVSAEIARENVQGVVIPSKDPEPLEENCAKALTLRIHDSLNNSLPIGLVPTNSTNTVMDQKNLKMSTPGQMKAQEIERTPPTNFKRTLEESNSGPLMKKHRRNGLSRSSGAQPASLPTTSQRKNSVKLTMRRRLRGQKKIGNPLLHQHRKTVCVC

Tested on in the first experiment: not listed separately
As to the kind of experiment: Tertiary RLuc qRT-PCR qHTS assay for Zika virus inhibitors (AID 1347169). For activity change, negative = inhibition: top concentration of the series differs between compounds. Note: nearly all actives have a fitted effect of over 55% in size. Note: potency is the fitted concentration of half-maximal effect. As to conditions: infected Vero cells, reporter luminescence, 48-72 h; series mostly up to 45.9 µM. In short, it runs like this: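 Orthogonal cell-based infection assay using recombinant ZIKV-RLuc (Cambodian) in Vero cells; compound added prior to virus at MOI 1-2. Incubation lasts 48-72 hrs at 37 degrees C before live-cell Renilla substrate is added and luminescence measured.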
Consider `CCCCOCCOc1nc(-c2ccc(C(=O)O)c(F)c2)sc1C`, for which the Potency result was “inactive”. As for `O=C1Nc2ccc(I)cc2C1=Cc1cc(Br)c(O)c(Br)c1`, the Potency result is “inactive”.

Turning to `CCOC(=O)[C@H](CCc1ccccc1)N[C@@H](C)C(=O)N1CCCC1C(=O)O` (some centres not stated), the Potency entry is “inactive”. On the same count and under the same terms, the result for `O=C(Nc1ccccc1)Nc1ccc(-c2ccc(C(=O)[C@H]3CCC[C@H]3C(=O)O)cc2)cc1` reads “inactive”.

Turning to `Cc1ccc2c(c1)C(=O)[C@]1(O)CCN(c3ccccc3)C1=N2`, the Potency entry is “inactive”. In the case of `c1cc(OCCN2CCCCC2)cc(-c2n[nH]c3ccc(-c4ncn[nH]4)cc23)c1`, the Potency entry is “inactive”.

`C[C@H]1COC2=C1C(=O)C(=O)c1c2ccc2c1CCCC2(C)C`: the Potency entry is “inactive”. Consider `OC(c1cc(C(F)(F)F)nc2c(C(F)(F)F)cccc12)C1CCCCN1` (configuration not stated), for which the Potency was 16.5 µM (active). Regarding `CCCCC[C@H](O)C=C[C@H]1[C@H](O)CC(=O)[C@H]1CCCCCCC(=O)O`, the Potency entry is “inactive”. For `CC[C@H](C)n1cc(C)c2c(C(=O)NCc3c(C)cc(C)[nH]c3=O)cc(-c3ccc(N4CCNCC4)nc3)cc21`, the Potency entry is “inactive”. The same measure, in the same setting: the result for `COc1cc(Cl)cn2c(-c3cccc(NC4CNC4)n3)cnc12` reads “inactive”. Still for that read-out and setting: the result for `Cc1nc(C(=O)NCC(=O)O)c(O)c2ccc(Oc3ccccc3)cc12` reads “inactive”. For the compound `O=S(=O)(O)c1ccc2cc(N=Nc3cc(S(=O)(=O)O)c4cccnc4c3O)ccc2c1`, the Potency is 3.7 µM (active).

Consider `O=c1cc(-c2ccc(O)c(O)c2)oc2cc(O)cc(O)c12`, for which the activity change, negative = inhibition was 46.1% [at 3.57 µM].

Tested on in another experiment: not listed separately
In words: qHTS to identify inhibitors of the type 1 interferon - major histocompatibility complex class I in skeletal muscle: primary screen against the NCATS Pharmaceutical Collection (AID 1347407). As to conditions: human skeletal muscle cells, IFN-b-induced MHC-I HiBiT luminescence, 24 h; series mostly up to 45.9 µM. An outline of the steps:
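Cells were seeded with 4 ng/ml IFN-beta, incubated 1 h, then dosed with compounds over eight 1:5 steps up to 46 uM final. After 24 h at 37 C, HiBiT lytic reagent was added and luminescence read after 10 min lysis in the dark.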
Background: qHTS replaces the single test concentration by a dilution series.
For `COc1ccc(-c2nc3ccc(C4=NNC(=O)CC4C)cc3[nH]2)cc1` (configuration not stated), the compound was classed as inactive. The same measure, in the same setting: the result for `COc1ccnc(CS(=O)c2nc3ccc(OC(F)F)cc3[nH]2)c1OC` (configuration not stated) reads “inactive”.

Take `O=C(Nc1cccc2c(=O)cc(-c3nn[nH]n3)oc12)c1ccc(OCCCCc2ccccc2)cc1`: the outcome was inactive. In the case of `CN(C)CCN(Cc1ccc(Cl)cc1)c1ccccn1`, the result was inactive. In the case of `OC[C@H]1O[C@@H](OCCc2ccc(O)cc2)[C@H](O)[C@@H](O)[C@H]1O`, the compound was called inactive. `C[C@@H]1C[C@H]2[C@@H]3CCC4=CC(=O)C=C[C@]4(C)[C@@]3(F)[C@@H](O)C[C@]2(C)[C@@]1(O)C(=O)CO`: the compound was classed as inactive.

Tested on in the next experiment: not listed separately
In words: qHTS to identify inhibitors of the type 1 interferon - major histocompatibility complex class I in skeletal muscle: primary screen against the NCATS Mechanism Interrogation Plate v5.0 (MIPE) Libary (AID 1347411). Note: nearly all actives have a fitted effect of over 65% in size. Note: potency is the fitted concentration of half-maximal effect. As to conditions: iHSKM cells + IFN-b, HiBiT-tagged MHC-I luminescence, 24 h; series mostly up to 45.8 µM. An outline of the steps: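 Immortalized human C25cl48 myoblasts with HiBit knocked into endogenous HLA-B*08:01 were stimulated with 4.0 ng/ml IFN-beta and exposed to compounds (11-point 1:3 titration, top 46 uM final) for 24 hrs at 37 C; HiBiT lytic luminescence measured.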
With `COc1ccc(-c2ccc3ncc4c(c3c2)n(-c2ccc(N3CCNCC3)c(C(F)(F)F)c2)c(=O)n4C)cn1`, the Potency is 0.147 µM (active).

As to `COc1ccc(-c2nc3ccc(C4=NNC(=O)CC4C)cc3[nH]2)cc1` (configuration not stated), the Potency entry was “inactive”. Take `CCCCOCCOc1nc(-c2ccc(C(=O)O)c(F)c2)sc1C`: the Potency entry is “inactive”. On to `Cc1ccc2c(c1)C(=O)[C@]1(O)CCN(c3ccccc3)C1=N2`, for which the Potency entry is “inactive”. The same measure, in the same setting: the result for `COc1ccnc(CS(=O)c2nc3ccc(OC(F)F)cc3[nH]2)c1OC` (configuration not stated) reads “inactive”; that for `c1cc(OCCN2CCCCC2)cc(-c2n[nH]c3ccc(-c4ncn[nH]4)cc23)c1`, “inactive”; that for `Cc1cc(OCCCS(C)(=O)=O)cc(C)c1-c1cccc(COc2ccc3c(c2)OC[C@H]3CC(=O)O)c1`, “inactive”. On to `CC[C@H](C)n1cc(C)c2c(C(=O)NCc3c(C)cc(C)[nH]c3=O)cc(-c3ccc(N4CCNCC4)nc3)cc21`, for which the Potency result was “inactive”. As for `C[C@@H]1C[C@H]2[C@@H]3CCC4=CC(=O)C=C[C@]4(C)[C@@]3(F)[C@@H](O)C[C@]2(C)[C@@]1(O)C(=O)CO`, the Potency entry is “inactive”. On to `Cc1nc(C(=O)NCC(=O)O)c(O)c2ccc(Oc3ccccc3)cc12`, for which the Potency result is “inactive”. With `O=S(=O)(O)c1ccc2cc(N=Nc3cc(S(=O)(=O)O)c4cccnc4c3O)ccc2c1`, the Potency entry was “inactive”.

For the next experiment, the target named is Protein phosphatase 1D (Homo sapiens) (UniProt O15297). In words: RapidFire Mass Spectrometry qHTS Assay for Modulators of WT P53-Induced Phosphatase 1 (WIP1) (AID 1347424).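 Note: amount of dephosphorylated VEPPL-S-QETFS peptide product formed by WIP1.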 Note: potency is the fitted concentration of half-maximal effect. As to conditions: WIP1 dephosphorylation of phosphopeptide, RapidFire MS; series mostly up to 63 µM. An outline of the steps:
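WIP1 (10 nM final) was preincubated 1 h at room temperature with compounds in Tris-HCl pH 7.5, 30 mM MgCl2, TCEP, EGTA, BSA; 2 uM VEPPL-pS-QETFS phosphopeptide was added for 5 min, quenched with formic acid, and dephosphorylated product quantified by RapidFire MS.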
Turning to `COc1ccc(-c2nc3ccc(C4=NNC(=O)CC4C)cc3[nH]2)cc1` (configuration not stated), the Potency result is “inactive”.

As to `COc1ccnc(CS(=O)c2nc3ccc(OC(F)F)cc3[nH]2)c1OC` (configuration not stated), the Potency entry was “inactive”. `O=C(Nc1cccc2c(=O)cc(-c3nn[nH]n3)oc12)c1ccc(OCCCCc2ccccc2)cc1`: the Potency is 15.8 µM (active). For the compound `CN(C)CCN(Cc1ccc(Cl)cc1)c1ccccn1`, the Potency entry is “inactive”. On the same count and under the same terms, the result for `OC[C@H]1O[C@@H](OCCc2ccc(O)cc2)[C@H](O)[C@@H](O)[C@H]1O` reads “inactive”. Same read-out and setting: the result for `C[C@@H]1C[C@H]2[C@@H]3CCC4=CC(=O)C=C[C@]4(C)[C@@]3(F)[C@@H](O)C[C@]2(C)[C@@]1(O)C(=O)CO` reads “inactive”.

The target is the same in another experiment. In words: Rhodamine-PBP qHTS Assay for Modulators of WT P53-Induced Phosphatase 1 (WIP1) (AID 1347425). As to conditions: recombinant WIP1, Rhodamine-PBP phosphate fluorescence, real-time; series mostly up to 57.5 µM. An outline of the steps: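 The read-out is the change in Rhodamine-PBP fluorescence (f1 - f0, ex 525/em 598 nm) as Pi is released, read each minute for 11 min. Final reaction: 5 nM WIP1, 10 uM phosphopeptide VEPPL-pS-QETFS, 10 uM Rh-PBP, 50 mM Tris-HCl pH 7.5, 30 mM MgCl2. Compound was preincubated with enzyme for 1 hour at room temperature.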
Take `COc1ccc(-c2nc3ccc(C4=NNC(=O)CC4C)cc3[nH]2)cc1` (configuration not stated): the outcome was inactive.

For the compound `COc1ccnc(CS(=O)c2nc3ccc(OC(F)F)cc3[nH]2)c1OC` (configuration not stated), the result was inactive.

Consider `CN(C)CCN(Cc1ccc(Cl)cc1)c1ccccn1`, for which the result was inactive.

In the case of `OC[C@H]1O[C@@H](OCCc2ccc(O)cc2)[C@H](O)[C@@H](O)[C@H]1O`, the outcome was inactive. On the same count and under the same terms, the result for `C[C@@H]1C[C@H]2[C@@H]3CCC4=CC(=O)C=C[C@]4(C)[C@@]3(F)[C@@H](O)C[C@]2(C)[C@@]1(O)C(=O)CO` reads “inactive”.
